# IL1B secr inh: inhibitors of inflammasome signaling (IL-1 beta secretion); THP-1 LPS/ATP IL-1B secretion, AlphaLISA, 16 h; hits give low values; AID 743279; 360,000 compounds, 4.7% hits; activity change, % at 57.5 µM; in the data active = activity change below about -50%; inconclusive = mostly about -30% to -49%
#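 THP-1 cells pretreated 1 hr with compounds (up to 57.5 uM final), then stimulated with LPS (250 ng/mL final) plus ATP (1.25 mM final); secreted IL-1B measured by AlphaLISA after 16 hr, decreased signal indicating inhibition.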
# HT1080 IDH1KD tx: HT-1080 IDH1 knockdown cell toxicity (counter line). HT-1080 IDH1 knockdown viability, ATP luminescence, 48 h. 360,000 compounds, 2% hits. Potency, µM (titrated, usually from 46.1 µM), for inactives: at the highest dose activity, negative = toxicity, actives largely listed as cytotoxic;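 note: potency is the fitted concentration of half-maximal effect; 0% = DMSO wells and -100% = cell-free medium wells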
#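 Knockdown cells (IDH1KD HT-1080) received compounds 2 h after plating at 750 cells/well and were kept 48 h at 37 °C in 5% FBS RPMI. A CellTiter-Glo luminescence read gave % activity for curve fitting.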
# ALOX12 inh: ALOX12 (human) lipoxygenase inhibition; 580,000 compounds, 1.1% hits; P18054; AID 1671190; Potency, µM (doses to about 108 µM), for inactives: top-dose activity change, negative = inhibition, actives largely listed as inhibitors; purified 12hLO, xylenol orange hydroperoxide absorbance; note: potency is the fitted concentration of half-maximal effect
# Target sequence (P18054 whole entry, looked up): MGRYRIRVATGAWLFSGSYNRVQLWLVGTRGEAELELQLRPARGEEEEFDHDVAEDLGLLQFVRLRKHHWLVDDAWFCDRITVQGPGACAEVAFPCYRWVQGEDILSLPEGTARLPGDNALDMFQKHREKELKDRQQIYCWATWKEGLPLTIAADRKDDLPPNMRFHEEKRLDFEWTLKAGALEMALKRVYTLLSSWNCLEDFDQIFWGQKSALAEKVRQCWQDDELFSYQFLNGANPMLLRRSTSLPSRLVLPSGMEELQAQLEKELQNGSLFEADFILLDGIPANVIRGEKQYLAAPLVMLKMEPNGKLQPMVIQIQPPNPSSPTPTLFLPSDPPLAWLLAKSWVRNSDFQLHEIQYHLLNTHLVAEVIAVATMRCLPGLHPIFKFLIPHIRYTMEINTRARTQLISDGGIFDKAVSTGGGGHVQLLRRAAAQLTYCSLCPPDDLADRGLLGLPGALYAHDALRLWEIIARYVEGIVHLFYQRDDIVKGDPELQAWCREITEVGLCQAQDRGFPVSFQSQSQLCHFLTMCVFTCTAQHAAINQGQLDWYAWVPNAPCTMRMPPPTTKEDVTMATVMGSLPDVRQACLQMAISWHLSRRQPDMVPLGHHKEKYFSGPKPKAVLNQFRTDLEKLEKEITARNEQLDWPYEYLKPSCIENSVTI
#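 Purified human 12hLO (150 nM final) in 25 mM Hepes, 0.01% Triton X-100, pH 7.0 was preincubated 15 min at room temperature with compound. Then 40 uM arachidonic acid was added, 30 min. Hydroperoxide was read by Fe-XO absorbance ratio 573/405 nm.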
# DT40 TDP1 CPT: DT40-hTDP1 cell growth loss with CPT; chicken DT40 Tdp1-/-;hTDP1 cells + 20 nM CPT, ATP luminescence, 48 h; Potency, µM (series often up to 46.2 µM), for inactives: at the highest dose activity change, negative = growth inhibition, most hits filed as inhibitors; 420,000 compounds, 12% hits; AID 686979; note: potency is the fitted concentration of half-maximal effect; nearly all actives have a fitted effect of over 55% in size
#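 Chicken DT40 Tdp1-/- cells complemented with human TDP1, 400 cells/well, exposed to compounds plus 20 nM camptothecin for at least 48 h at 37 C; viability read as ATP content by CellTiter-Glo luminescence.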
# HT1080-NT tox: kills 2HG-producing HT-1080-NT fibrosarcoma cells | Potency, µM (highest dose often 46.1 µM), without a hit: at the highest dose activity, negative = less viability, actives largely listed as cytotoxic | 360,000 compounds, 1.6% hits | AID 686970 | HT-1080-NT fibrosarcoma viability, CellTiter-Glo ATP luminescence, 48 h;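 note: NT is the 2HG producing partner of a matched IDH1 knockdown line; potency is the fitted concentration of half-maximal effect; 0% = DMSO-treated cells and -100% = media-only wells without cells; nearly all actives have a fitted effect of over 55% in size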
#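 Luminescent CellTiter-Glo readout after 48 hours of compound exposure at 37 degrees C defined viability of HT-1080-NT cells. Activity was normalized to DMSO wells and cell-free media wells; concentration-response curves were fitted and assigned curve classes.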
# TDP1 cell noCPT: qHTS for Inhibitors of human tyrosyl-DNA phosphodiesterase 1 (TDP1): qHTS in cells in absence of CPT | DT40 Tdp1-/- hTDP1 cells, no CPT, ATP luminescence, 48 h | Potency, µM (doses to about 46.2 µM), without a hit: at the highest dose activity change, negative = growth inhibition, usual class: inhibitors | 420,000 compounds, 15% hits | AID 686978, 2013; note: potency is the fitted concentration of half-maximal effect; nearly all actives have a fitted effect of over 55% in size
#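 Chicken DT40 Tdp1-/- cells stably complemented with human TDP1 were seeded at 400 cells/well with DMSO in place of 20 nM camptothecin. After compound pinning, cells grew at least 48 hr at 37 °C; viability read by CellTiter-Glo luminescence.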
# * = called active by the depositor; ? = inconclusive; nt = no result shown; ! = not confirmed by another sample; [ ] = dose if it differs, or a comment. The full list was thinned out, with hits kept by preference. Unless noted, calls come from the whole dose curve; as a rule, active = well fitted curve in the direction sought with a large enough effect; inconclusive = small, poorly fitted or top-dose-only effect, or another doubt; inactive = no such curve, though single readings can be large; an effect the other way counts as inactive or inconclusive. Unless noted, % is set by controls: 0 for no effect and ±100 for the full control effect.
SMILES,IL1B secr inh,HT1080 IDH1KD tx,ALOX12 inh,DT40 TDP1 CPT,HT1080-NT tox,TDP1 cell noCPT
O=C1NC(=O)C(c2ccccc2[N+](=O)[O-])=C1Nc1ccc(O)c(Cl)c1,48.0,-3.0%,?,7.31µM*!,-1.1%,26.6µM*!
Cn1c(=O)c2c(-c3ccccc3)n3c(c2n(C)c1=O)C(c1ccc(C#N)cc1)Nc1ccccc1-3 (centres undefined),nt,nt,-58.7%,nt,nt,nt
Cc1oc2ccc(O)c(CN3CCN(Cc4ccccc4)CC3)c2c1C(=O)Nc1ccccc1,nt,nt,-18.1%,23.1µM*,nt,?
COc1ccccc1NC(=S)N(Cc1ccco1)Cc1cc2ccc(C)c(C)c2[nH]c1=O,10.9,?,?,0.581µM*,?,0.581µM*
COCC(C)n1c(C)cc(C(=O)CSc2nc3ccccc3c(=O)[nH]2)c1C (centres undefined),21.2,?,?,?,?,20.6µM*
COc1cc(CCC(=O)N2CCN(c3cccc(C)c3C)CC2)cc(OC)c1OC,4.7,-6.0%,?,11.6µM*,-17.5%,10.3µM*
CCn1nc(NC(=O)c2ccncc2)c2cc3ccc(C)cc3nc21,-28.3,?,-14.0%,-20.8%,-26.7%,-15.5%
Cc1ccc(C(=O)N2CCCCCCN(C)C(=O)[C@@H]3CCC[C@@H]32)cn1,nt,nt,38.5%,nt,nt,nt
CCOc1ccc(CN(CCO)CCO)cc1[N+](=O)[O-],15.3,0.6%,10.3%,-1.4%,7.6%,-3.5%
CN(C)C(=O)CN1CCN(C(C(=O)O)c2c[nH]c3ccc(NC(=O)c4ccccc4)cc23)CC1 (centres undefined),nt,nt,-23.3%,nt,nt,nt
COc1ccc(NC(=O)CSc2nc3ccc(Nc4nc(N5CCOCC5)nc(N5CCOCC5)n4)cc3s2)cc1,-9.6,2.4%,-6.2%,11.6µM*,1.9%,6.51µM*
C=CCn1c(C)cc(C(=O)COC(=O)c2cc(C)nc3ccccc23)c1C,nt,nt,-15.1%,nt,nt,nt
CCOC(=O)/C(=C\c1ccccc1)C(=O)CCN1CCOCC1,-1.0,7.1%,?,1.64µM*,5.6%,1.46µM*
CSc1ccccc1NC(=O)CN(C)C(=O)Cn1[nH]c(=O)c2ccccc2c1=O,nt,nt,38.8%,nt,nt,nt
O=C(c1cccc(F)c1)N1CCCC(Cc2noc(-c3ccccc3)n2)C1 (centres undefined),nt,nt,29.4%,nt,nt,nt
O=C(NCCCN1CCc2ccccc2C1)c1ccccc1C(F)(F)F,nt,nt,-16.7%,nt,nt,nt
O=C(NC1CCCCC1)N1CCCC1c1nc(CCOCC2CCCC2)no1 (centres undefined),nt,nt,32.5%,nt,nt,nt
CCc1ccc(OCC(=O)Nc2ccc(-c3cc4ccccc4oc3=O)c(OC)c2)cc1,7.2,?,2.6%,6.51µM*,?,7.31µM*
CC(C)Cn1c(N)c(C(=O)CSc2nc3ncc(Cl)cc3[nH]2)c(=O)n(C)c1=O,?,-11.3%,?,?,-3.1%,16.4µM*
COc1ccc(-c2cc(C(=O)O)c3ccc(C)c(C)c3n2)cc1OC,nt,nt,-26.9%,nt,nt,nt
COc1cc(CNC(=O)c2nccnc2N)ccc1O,nt,nt,-8.0%,nt,nt,nt
COc1ccccc1-c1nc(S(=O)(=O)c2ccc3c(c2)OCCO3)c(N2CCCC2)o1,nt,nt,-3.6%,nt,nt,nt
C[C@@H](c1ccccc1)N1C[C@H](COCc2ccccc2)Oc2cc(N3CC[C@@H](N(C)C)C3)ccc2S1(=O)=O,69.4,?,?,?,?,?
COc1ccc(C)cc1NS(=O)(=O)c1cc(Br)cc2c1N(C(C)=O)C(C)C2 (centres undefined),nt,nt,-0.9%,?,nt,18.4µM*
COc1ccccc1NC(=O)CN1CCC(C(=O)c2ccc(F)cc2)CC1,16.7,-3.5%,0.0%,?,0.7%,?
SMILES,IL1B secr inh,HT1080 IDH1KD tx,ALOX12 inh,DT40 TDP1 CPT,HT1080-NT tox,TDP1 cell noCPT
CC(=O)NC(Cc1ccc(F)c(F)c1)C(=O)NC1CCN(C(=O)c2ccc(Cl)cc2)CC1 (centres undefined),-6.2,0.1%,1.3%,-0.7%,0.6%,-12.2%
CCOc1ccc(-c2c(C)nn3c(C)c(C(=O)NCc4ccc(Cl)cc4)cnc23)cc1OCC,nt,nt,-23.3%,1.16µM*,nt,1.64µM*
CCOC(=O)c1c(C)[nH]c(C(=O)OCc2csc(CC(=O)Nc3ccccc3C)n2)c1C,1.3,-3.1%,3.7%,16.4µM*,-13.4%,13µM*
CC(=O)c1ccc(N2CCN(C(=S)Nc3cc(C)ccc3C)CC2)cc1,20.9,7.4%,3.6%,-12.2%,5.9%,?
Cc1c(C(=O)N2CCc3ccccc3C2)oc2ccc(F)cc12,nt,nt,-3.0%,nt,nt,nt
Cc1ccc(S(=O)(=O)NCCC(=O)NCCCSc2ccccc2)cc1,-28.3,-8.6%,-23.2%,-26.7%,-1.1%,-25.6%
C=CCNc1nc(-c2cc3ccccc3o2)cs1,-95.1*,1.8%,50.1µM*,-19.5%,4.2%,-18.0%
COc1ccc(Cl)cc1NC(=O)CCCC(=O)c1ccccc1,?,-7.2%,15.9%,20.6µM*,9.7%,?
Cc1cccc(-c2nc(CSCC(=O)N3CCN(c4cccc(C)c4C)CC3)c(C)o2)c1,nt,nt,-13.4%,18.4µM*,nt,?
CC(=O)N1CCCc2cc(S(=O)(=O)N3CCCC(C(=O)Nc4cc(C)ccc4C)C3)ccc21 (centres undefined),13.9,-14.6%,-21.4%,?,-1.2%,-29.5%
CNC(=O)c1cccc(NC(=O)c2cccc(OCc3c(C)noc3C)c2)c1,nt,nt,8.1%,nt,nt,nt
O=C(C1CCC1)N1c2ccccc2CC1c1noc(C2CCOCC2)n1 (centres undefined),nt,nt,43.1%,nt,nt,nt
CCc1c(C)nc2ncnn2c1N1CCCC(C(=O)Nc2ccc(NC(C)=O)cc2)C1 (centres undefined),-10.3,-1.6%,479.0%,5.8%,-2.8%,5.6%
